Assay outcomes from PubChem BioAssay.
NALP1 yeast inh: NALP1 inflammasome inhibitors in reconstituted yeast, colorimetric, S. cerevisiae, triplicate retest. S. cerevisiae NALP1/ASC/caspase-1 growth, X-gal OD620, 72 h. inhibition, % at 10 µM. hit rate 0.61% among 280,000; in the data active means inhibition mostly above about 24%, no sharp cut-off; inactive means mostly below about 32%
NALP3 yeast inh: NALP3 inflammasome inhibitors in reconstituted yeast, primary screen, luminescence, uHTS; Yeast reconstituted NLRP3/ASC/caspase-1, beta-gal luminescence, 24 h; inhibition, % at 10 µM; hit rate 0.39% among 330,000; AID 2825, 2010;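 active means inhibition of 50% or more; inactive means inhibition below 50%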;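 further: plate controls were induced DMSO wells for no effect and uninduced yeast grown without galactose for full effect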
Rce1 inhib: yeast Rce1p protease inhibitors, primary screen, biochemical, fluorescence, cell-free homogeneous | yeast membranes, quenched prenylated peptide cleavage fluorescence | hit rate 0.27% among 290,000 | CAAX prenyl protease 2 (Saccharomyces cerevisiae (strain ATCC 204508 / S288c)), Q03530 | calls only;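 active means fall in fluorescence gain of 50% or more versus controls, with final raw signal at or below 3038400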;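 further: plate controls were neutral control wells for no effect and wells lacking membranes for full effect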
Yeast superoxide: reduction of superoxide in aged yeast, primary screen, HTS. S. cerevisiae aged cells, superoxide DHE fluorescence; hits give low values. superoxide response (% of plate mean), % at 10 µM. hit rate 0.18% among 330,000;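 active means superoxide response under a set limit, about three screen SD below normal, cut at about 65% in these data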;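 further: yeast aged for seven days with compound at 30 °C before DHE staining; 100% = average MFI of all compound-treated wells on the plate with controls excluded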
PERK inhibitor: block of dimerizer-induced PERK translation repression, primary screen, PERK inhibitor project, CHO PERK-DD cells, SEAP luminescence, HTS. CHO PERK-DD fusion, SEAP luminescence translation reporter. inhibition, % at 5.6 µM. hit rate 0.17% among 220,000. AID 1416, 2008;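 active means inhibition above the mean inhibition of all tested compounds plus 3 SD, set separately per screening campaign, cut at about 2.9% in these data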;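 further: PERK kinase domain activated by AP20187 dimerizer at 100 nM; 0% = DMSO with dimerizer and 100% = rapamycin at 8.4 µM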
V-ATPase pH: regulators of yeast V-ATPase proton pumping, primary screen, pHLuorin cytosolic pH fluorescence; S. cerevisiae; response, % at 10 µM; hit rate 0.37% among 350,000; AID 504577, 2011; in the data active means response mostly above about 7.3%, no sharp cut-off; inactive means mostly below about 5.4%; further: actives read high
NALP3 yeast conf: NALP3 inhibitors retested in yeast, confirmation, luminescence, single concentration | shares compounds with NALP3 yeast inh | yeast expressing human NALP3 | inhibition, % at 10 µM | hit rate 81% among 1,300; in the data active means inhibition above about 48%
Casp1-ASC yeast: CASP1-PYCARD signaling inhibition in yeast, confirmatory test, counterassay for NLRP3 inhibitor program, one-dose; shares compounds with NALP3 yeast inh; yeast expressing Caspase-1-ASC, luminescence counter screen; inhibition, % at 10 µM; hit rate 66% among 1,000; AID 488784, 2010
NALP3 yeast rt: NALP3 inhibitors in yeast, repeat test, confirmation, luminescence, single concentration, retest. shares compounds with NALP3 yeast inh. yeast expressing human NALP3, luminescence read-out. inhibition, % at 10 µM. hit rate 53% among 1,000
An asterisk follows results filed as active; i = inactive; · = not tested or not shown; + = active, no number; ! = not confirmed by another sample. Shown are actives, neighbours in structure and some others; about 1.6% of the full set was active somewhere. Unless noted, no stated cut-off is given here; in the data, active means inhibition above about 50%; inactive means the rest.

SMILES	NALP1 yeast inh	NALP3 yeast inh	Rce1 inhib	Yeast superoxide	PERK inhibitor	V-ATPase pH	NALP3 yeast conf	Casp1-ASC yeast	NALP3 yeast rt
Cc1cc(Nc2ccccc2)nc2cc(O)ccc12	52*	70*	i	95	0	0	82*	91*	60*
O=C(Cc1ccccc1F)Nc1cc(S(=O)(=O)N2CCOCC2)ccc1N1CCOCC1	·	16	·	75	·	5	·	·	·
N#CCSc1ccccc1NC(=O)COC(=O)C1CCN(C(=O)c2ccc(Cl)cc2)CC1	·	·	·	·	·	3	·	·	·
CCCCCn1c(=O)c(-c2nc3ccccc3c(=O)[nH]2)c(O)c2ccccc21	23	14	i	·	2	·	·	·	·
Cc1ccc(NC(=O)Cc2ccsc2)cc1Cl	-56	54*	i	92	·	-1	68*	43	38
CSc1nc2ccc(S(=O)(=O)N3CCCC3)cc2s1	13	85*	i	100	0	5	86*	86*	80*
O=C(Nc1ccc2c(c1)ncn2C1CCCCC1)c1ccco1	-4	53*	i	94	1	8	70*	55*	52*
Cc1csc(=NC(=O)c2ccccc2)n1C	2	62*	i	115	1	-1	75*	73*	68*
COc1ccc(C2CC(=O)N(CCCN(C)CCc3ccc(OC)c(OC)c3)C2)cc1 (stereo unspecified)	17	-3	i	109	0	-1	·	·	·
CCC1CCCCN1C(=O)CSc1nnc(-c2ccc3c(c2)OCCO3)o1 (stereo unspecified)	-25	19	i	96	-1	2	·	·	·
CCCCc1c(C)c(C#N)c2[nH]c3ccccc3n2c1=O	9	58*	i	119	0	-2	78*	-1	20
COc1cc(OC)cc(C(=O)N2CCN(S(=O)(=O)c3ccc4c(c3)OCCO4)CC2)c1	·	·	·	·	·	0	·	·	·
CCOC(=O)C1=C(COCCN)NC(C)=C(C(=O)OC)C1c1ccccc1Cl (stereo unspecified)	·	53*!	i	113	·	0	59*	44	49
CCOC(=O)C1CCCCN1Cc1cccc(F)c1 (stereo unspecified)	49	8	i	91	0	-2	·	·	·
CCc1noc(C)c1C(=O)Nc1nc2c(C)cc(C)cc2s1	·	72*	i	97	·	2	77*	75*	61*
O=C(NCC(c1ccco1)N1CCCC1)c1cc2cc(Cl)ccc2o1 (stereo unspecified)	·	11	·	67	·	-4	·	·	·
O=C(c1coc(=O)c(Br)c1)N1CCC(C(O)(c2ccccc2)c2ccccc2)CC1	-39	3	i	79	1	2	·	·	·
Cn1c(-c2ccc(-c3ccccc3)cc2)c[nH]c1=S	11	45	i	123	0	·	·	·	·
COc1cc(C(C[N+](=O)[O-])c2c(N)n(C)c(=O)n(C)c2=O)ccc1O (stereo unspecified)	-4	50*	i	99	2	1	32	·	·
Cc1ccc(NC(=O)CN2CCN(c3ccccn3)CC2)cc1S(=O)(=O)N(C)C	-8	6	i	97	0	-2	·	·	·
Cc1c(C(=O)Nc2nc3ccccc3[nH]2)oc2ccccc12	30	61*	i	98	-1	1	31	·	·
CCSc1nnc(NC(=O)C2CCCCC2)s1	13	61*	i	100	-1	0	79*	67*	61*
COc1cc2c3c(cccc3c1)C(=O)N(CCN1CCCC1)C2=O	·	·	·	·	·	-4	·	·	·
CCN(CC)C(=O)c1ccc(/C=C/c2c[nH]c3ccccc23)[n+](C)c1	16	22	i	95	2	-4	·	·	·
Cc1noc(C)c1C(=O)Nc1nc2ccc(Cl)cc2s1	8	58*	i	102	·	-1	72*	71*	58*
